In PubChem BioAssay (Tox21) one finds Potency data, which are given here for 8 molecules.

A short description of assay [1]: qHTS assay to identify small molecule agonists of the farnesoid-X-receptor (FXR) signaling pathway - cell viability counter screen (AID 743218). Note: nearly all actives have a fitted effect of over 45% in size. Note: potency is the fitted concentration of half-maximal effect. The essentials: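 Same-well cytotoxicity check on FXR-UAS-bla HEK 293T cells: 5 h attachment, 16 h compound at 37 C, CellTiter-Glo luminescence read at room temperature after 30 min.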
Assay [2] in a line: qHTS assay to identify small molecule agonists of the vitamin D receptor (VDR) signaling pathway - cell viability counter screen (AID 743224). Note: nearly all actives have a fitted effect of over 50% in size. Note: potency is the fitted concentration of half-maximal effect. The essentials:
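Counter screen for cytotoxicity: VDR-bla cells at 2,000 cells/well, 16 h compound exposure, then CellTiter-Glo luminescence after the beta-lactamase measurement.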

The nature of assay [3]: qHTS assay to identify small molecule antagonists of the vitamin D receptor (VDR) signaling pathway - cell viability counter screen (AID 743225). Note: nearly all actives have a fitted effect of over 50% in size. Note: potency is the fitted concentration of half-maximal effect. In outline:
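Viability counter screen run in the same wells as the beta-lactamase reporter assay: HEK 293T VDR-UAS-bla cells, 16 h compound exposure at 37C with 3 nM (final) 1-alpha,25-dihydroxyvitamin D3. CellTiter-Glo luminescence, 30 min, room temperature.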

A short description of assay [4]: qHTS assay to identify small molecule agonists of the NFkB signaling pathway - cell viability counter screen (AID 1159515; calls by dose curve; note: nearly all actives have a fitted effect of over 55% in size; note: potency is the fitted concentration of half-maximal effect). The essentials:
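Counter screen run alongside the NFkB-bla agonist assay: ME-180 reporter cells exposed to compounds for 5 hr, then lysed with CellTiter-Glo in the same wells. Luminescence, read after 30 min, reflects viable cells.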

Assay [5] in a line: qHTS assay to identify small molecule agonists of the endoplasmic reticulum stress response signaling pathway - cell viability counter screen (AID 1159517; calls by dose curve; note: nearly all actives have a fitted effect of over 50% in size; note: potency is the fitted concentration of half-maximal effect). In outline:
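In parallel with the ESRE reporter read, cytotoxicity was scored by CellTiter-Glo luminescence (30 min, room temperature) on HeLa ESRE-bla cells dosed for 5 hr.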

Assay [6] is described as follows: qHTS assay to identify small molecule antagonists of the retinoid-related orphan receptor gamma (ROR-gamma) signaling pathway - cell viability counter screen (AID 1159520). Note: nearly all actives have a fitted effect of over 50% in size. Note: potency is the fitted concentration of half-maximal effect. In outline: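 Tet-on ROR gamma CHO cells were given compounds for 2 hr, then doxycycline hyclate at 1 uM final, and incubated 16 hr at 37 C. Viability was measured as ATP content by CellTiter-Glo luminescence.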

Assay [7] concerns the target Nuclear receptor ROR-gamma (Homo sapiens) (UniProt P51449). Put plainly: qHTS assay to identify small molecule antagonists of the retinoid-related orphan receptor gamma (ROR-gamma) signaling pathway (AID 1159521; note: nearly all actives have a fitted effect of over 50% in size; note: potency is the fitted concentration of half-maximal effect). In outline:
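Luminescence readout (ONE-Glo, 30 min RT) after 16 h doxycycline induction; loss of signal scored as antagonism. CHO cells with TET-inducible RORγ and RORE-LUC reporter; compounds added 2 h before 1 uM final doxycycline.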

A short description of assay [8]: qHTS assay to identify small molecule agonists of the AP-1 signaling pathway - cell viability counter screen (AID 1159525; calls by dose curve; note: nearly all actives have a fitted effect of over 55% in size; note: potency is the fitted concentration of half-maximal effect). In outline: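 Same-well cytotoxicity counter screen of the Tox21 10K library in ME-180 cells. The readout is ATP-dependent luminescence after 5 h compound treatment. Data are normalised to DMSO and tetra n-octyl ammonium bromide controls.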

Assay [9] can be described thus: qHTS assay to identify small molecule agonists of the AP-1 signaling pathway (AID 1159526; calls by dose curve; note: potency is the fitted concentration of half-maximal effect).
Assay [10] in a line: qHTS assay to identify small molecule agonists of the RXR signaling pathway - cell viability counter screen (AID 1159529). Note: nearly all actives have a fitted effect of over 50% in size. Note: potency is the fitted concentration of half-maximal effect. The essentials:
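Luminescence from CellTiter-Glo (30 min, RT) measured viability in the same wells as the beta-lactamase reporter readout. Cells: GeneBLAzer RXR-alpha HEK 293T, 2% charcoal-stripped FBS. Compound exposure 16 hr, 37 C.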

The nature of assay [11]: qHTS assay to identify small molecule antagonists of the peroxisome proliferator-activated receptor delta (PPARd) signaling pathway - cell viability counter screen (AID 743213). Note: nearly all actives have a fitted effect of over 50% in size. Note: potency is the fitted concentration of half-maximal effect. The essentials:
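PPARd-bla HEK293H cells were treated with compounds plus agonist L165041 (300 nM final) for 17 h at 37 C. Viability was then read in the same wells by CellTiter-Glo luminescence after 30 min at room temperature.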

A short description of assay [12]: qHTS assay to identify small molecule antagonists of the farnesoid-X-receptor (FXR) signaling pathway - cell viability counter screen (AID 743221; active = well fitted cell-killing curve with a large enough effect in the repeat runs, not every such curve was filed as active; note: nearly all actives have a fitted effect of over 50% in size; note: potency is the fitted concentration of half-maximal effect). The essentials:
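HEK 293T FXR-bla cells, 5 h pre-incubation; compound + CDCA 50 uM final, 16 h, 37 C; beta-lactamase FRET read first, then CellTiter-Glo luminescence, 30 min RT.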

Assay [13] concerns the target Bile acid receptor (Homo sapiens) (UniProt Q96RI1). The assay can be described thus: qHTS assay to identify small molecule antagonists of the farnesoid-X-receptor (FXR) signaling pathway (AID 743217; active = well fitted inhibition curve with a large enough effect in the signal ratio in the repeat runs, not every such curve was filed as active; the % refers to the signal ratio). The essentials: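 Quantitative HTS, beta-lactamase reporter format: FXR-UAS-bla HEK 293T cells co-treated 16 h at 37 °C with compounds and 50 uM final chenodeoxycholic acid, then read by B/G FRET fluorescence.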

Assay [14] shares this target. Put plainly: qHTS assay to identify small molecule agonists of the farnesoid-X-receptor (FXR) signaling pathway (AID 743220; active = well fitted activation curve with a large enough effect in the signal ratio in the repeat runs, not every such curve was filed as active; the % refers to the signal ratio). In outline:
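FXR-UAS-bla HEK 293T cells carrying a UAS-driven beta-lactamase reporter were plated for 5 h at 37C/5% CO2, then exposed to DMSO-dissolved Tox21 10K compounds for 16 h at 37C. A LiveBLAzer B/G FRET substrate was loaded for 2 h at room temperature before fluorescence reading.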

The target of assay [15] is Vitamin D3 receptor (Homo sapiens) (UniProt P11473). Put plainly: qHTS assay to identify small molecule agonists of the vitamin D receptor (VDR) signaling pathway (AID 743222; calls by dose curve). The essentials:
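Using LiveBLAzer B/G FRET detection, agonism was scored in VDR-bla cells exposed overnight (16 h, 37C) to DMSO-dissolved compounds; substrate incubation was 2 h at room temperature.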

The target is the same in assay [16]. Put plainly: qHTS assay to identify small molecule antagonists of the vitamin D receptor (VDR) signaling pathway (AID 743223; active = well fitted inhibition curve with a large enough effect in the signal ratio in the repeat runs, not every such curve was filed as active; the % refers to the signal ratio; note: potency is the fitted concentration of half-maximal effect). In outline:
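Beta-lactamase reporter read-out: FRET substrate fluorescence after 2 h at room temperature, following 16 h exposure of VDR-bla cells to test compound plus 3 nM (final) 1alpha,25-dihydroxyvitamin D3 agonist at 37C.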

The target of assay [17] is Retinoic acid receptor RXR-alpha (Homo sapiens) (UniProt P19793). Put plainly: qHTS assay to identify small molecule agonists of the RXR signaling pathway (AID 1159527; calls by dose curve; note: nearly all actives have a fitted effect of over 35% in size). The essentials:
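Agonist mode; 9-cis retinoic acid positive control. HEK 293T UAS-bla reporter cells, 2% charcoal-stripped FBS, 16 hr compound exposure at 37 C/5% CO2. LiveBLAzer B/G FRET substrate 2 hr RT; ex 405, em 460/530 nm.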

Assay [18] deals with Peroxisome proliferator-activated receptor delta (Homo sapiens) (UniProt Q03181). Put plainly: qHTS assay to identify small molecule agonists of the peroxisome proliferator-activated receptor delta (PPARd) signaling pathway (AID 743212; calls by dose curve). In outline:
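Tox21 library screened in GeneBLAzer PPARd UAS-bla HEK293H cells. After compound treatment at 37 C, a FRET-based beta-lactamase substrate was applied for 2 h and fluorescence recorded.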

The target is the same in assay [19]. Put plainly: qHTS assay to identify small molecule antagonists of the peroxisome proliferator-activated receptor delta (PPARd) signaling pathway (AID 743215; active = well fitted inhibition curve with a large enough effect in the signal ratio in the repeat runs, not every such curve was filed as active; the % refers to the signal ratio;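 note: cells stimulated with agonist L165041 at 300 nM final during compound exposure; series mostly up to about 62 µM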). The essentials:
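Screen format: qHTS, antagonist mode. HEK293H PPARd-bla cells received compound and 300 nM L165041 (final), 17 h, 37 C. Beta-lactamase detected via FRET substrate fluorescence, 2 h, room temperature.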

Several values for one entry are separate records, joined by “and”; a condition that tells them apart may be missing. Identical values can stand only once. Inconclusive results are not listed. A structure can be active in one record and inactive in another. Activity calls are given as the source filed them. Unless noted, calls come from the whole dose curve; as a rule, active = well fitted curve in the direction sought with a large enough effect in the repeat runs; inconclusive = weak or mixed curves; inactive = no such curve, though single readings can be large; an effect the other way counts as inactive or inconclusive.

Sequence of Vitamin D3 receptor (Homo sapiens) (P11473 whole entry, looked up): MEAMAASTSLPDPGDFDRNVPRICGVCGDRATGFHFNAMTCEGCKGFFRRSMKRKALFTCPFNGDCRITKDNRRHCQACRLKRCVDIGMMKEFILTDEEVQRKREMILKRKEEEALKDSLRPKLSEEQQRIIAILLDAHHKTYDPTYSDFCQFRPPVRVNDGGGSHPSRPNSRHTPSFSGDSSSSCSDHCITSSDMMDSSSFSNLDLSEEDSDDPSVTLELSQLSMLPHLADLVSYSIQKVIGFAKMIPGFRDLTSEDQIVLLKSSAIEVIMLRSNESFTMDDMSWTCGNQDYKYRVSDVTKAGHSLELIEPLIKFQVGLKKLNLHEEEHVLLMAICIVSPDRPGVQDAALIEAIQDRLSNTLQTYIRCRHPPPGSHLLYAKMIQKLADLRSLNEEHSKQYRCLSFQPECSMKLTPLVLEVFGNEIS
Sequence of Peroxisome proliferator-activated receptor delta (Homo sapiens) (Q03181 whole entry, looked up): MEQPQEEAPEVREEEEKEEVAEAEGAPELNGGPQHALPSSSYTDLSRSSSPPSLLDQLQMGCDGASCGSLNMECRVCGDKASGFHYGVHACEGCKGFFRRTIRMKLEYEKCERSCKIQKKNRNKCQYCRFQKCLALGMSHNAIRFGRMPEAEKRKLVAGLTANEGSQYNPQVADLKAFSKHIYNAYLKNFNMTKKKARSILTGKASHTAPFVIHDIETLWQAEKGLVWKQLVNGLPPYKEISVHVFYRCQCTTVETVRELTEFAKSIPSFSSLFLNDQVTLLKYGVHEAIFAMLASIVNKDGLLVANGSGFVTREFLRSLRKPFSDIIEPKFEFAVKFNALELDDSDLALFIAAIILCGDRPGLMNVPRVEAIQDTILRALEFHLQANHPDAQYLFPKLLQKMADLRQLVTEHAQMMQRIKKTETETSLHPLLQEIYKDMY
Sequence of Bile acid receptor (Homo sapiens) (Q96RI1 whole entry, looked up): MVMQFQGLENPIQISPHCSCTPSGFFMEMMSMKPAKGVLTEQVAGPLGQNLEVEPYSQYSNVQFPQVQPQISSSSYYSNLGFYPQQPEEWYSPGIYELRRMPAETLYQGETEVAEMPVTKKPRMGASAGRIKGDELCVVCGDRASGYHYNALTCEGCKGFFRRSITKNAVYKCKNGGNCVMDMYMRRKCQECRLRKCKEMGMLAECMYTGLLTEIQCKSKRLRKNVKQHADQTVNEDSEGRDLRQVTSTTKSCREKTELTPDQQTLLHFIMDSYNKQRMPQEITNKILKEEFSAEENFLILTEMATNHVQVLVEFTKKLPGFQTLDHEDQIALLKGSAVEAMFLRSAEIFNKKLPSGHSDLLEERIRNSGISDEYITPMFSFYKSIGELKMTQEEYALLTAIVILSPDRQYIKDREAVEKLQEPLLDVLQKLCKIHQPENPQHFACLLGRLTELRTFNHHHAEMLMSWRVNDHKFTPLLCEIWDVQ
Sequence of Retinoic acid receptor RXR-alpha (Homo sapiens) (P19793 whole entry, looked up): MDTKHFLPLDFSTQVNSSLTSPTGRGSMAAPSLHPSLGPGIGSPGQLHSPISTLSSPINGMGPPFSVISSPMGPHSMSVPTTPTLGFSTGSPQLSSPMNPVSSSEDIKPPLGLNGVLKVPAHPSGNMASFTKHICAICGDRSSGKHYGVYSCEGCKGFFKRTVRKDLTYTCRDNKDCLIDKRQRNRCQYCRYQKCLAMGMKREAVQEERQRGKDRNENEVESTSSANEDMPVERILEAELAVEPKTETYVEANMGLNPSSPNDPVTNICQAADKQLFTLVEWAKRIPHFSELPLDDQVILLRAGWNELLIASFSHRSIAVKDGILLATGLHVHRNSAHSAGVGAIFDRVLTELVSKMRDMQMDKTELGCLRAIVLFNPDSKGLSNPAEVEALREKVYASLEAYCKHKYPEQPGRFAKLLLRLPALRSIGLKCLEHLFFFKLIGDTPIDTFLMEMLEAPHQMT

Regarding `CCCCCC(=O)O[C@]1(C(C)=O)CC[C@H]2[C@@H]3CCC4=CC(=O)CC[C@]4(C)[C@H]3CC[C@@]21C`, the Potency in assay [1] was 43.4 µM (active); in assay [2], 43.4 µM (active) and inactive; in assay [3], 43.4 µM (active) and 23.9 µM (active); in assay [6], 60.7 µM (active); in assay [7], 27.1 µM (active) and 23.7 µM (active); in assay [10] it was 19.4 µM (active) and 23.9 µM (active). Also, the Potency entry in assay [4], in assay [5], in [8] and in assay [9] was “inactive” in each case.
As to `CN(C)c1ccc(C(=C2C=CC(=[N+](C)C)C=C2)c2ccccc2)cc1`, the Potency is 490 nM (active) and 3.35 µM (active) in assay [11]; 437 nM (active) and 2.37 µM (active) in [1]; 617 nM (active) and 1.5 µM (active) in assay [12]; 219 nM (active) and 2.11 µM (active) in assay [2]; 490 nM (active) and 3.38 µM (active) in assay [3]; 3.09 µM (active) and 10.7 µM (active) in [4]. Besides, the Potency in assay [5] was 27.5 µM (active); in [6], 5.45 µM (active) and 4.22 µM (active) and 10.6 µM (active); in [8] it was 13.8 µM (active) and 23.9 µM (active) and 10.7 µM (active); in [9], 0.848 µM (active); in assay [10], 3.47 µM (active) and 2.39 µM (active) and 4.25 µM (active).
Take `Nc1nc2ccccc2[nH]1`: the Potency entry in [11], in assay [13], in assay [1], in [14], in assay [12] and in assay [15] was “inactive” in each case. Further, the Potency result in assay [16], in assay [2], in [3], in assay [4], in assay [5] and in assay [6] was “inactive” each time. The Potency entry in [8], in assay [17] and in [10] was “inactive” throughout.
For `CCCCCCCCCCCCCC[P+](CCCC)(CCCC)CCCC`, the Potency in assay [11] was 7.72 µM (active) and 11 µM (active); in assay [1], 19.4 µM (active) and 24.5 µM (active); in [12], 21.8 µM (active) and 21.9 µM (active); in assay [16] it was 19.4 µM (active) and 24.5 µM (active); in assay [2], 6.88 µM (active) and 7.76 µM (active); in assay [3], 6.88 µM (active) and 7.76 µM (active). The Potency in [4] is 34.5 µM (active) and 21.9 µM (active); in assay [5], 13.7 µM (active) and 15.5 µM (active); in assay [6], 13.6 µM (active) and 10.9 µM (active); in assay [7] it was 3.05 µM (active) and 4.86 µM (active); in assay [8], 17.3 µM (active) and 21.9 µM (active); in assay [10] it was 6.13 µM (active) and 11 µM (active).
Turning to `COc1ccc(CCN(C)CCCC(C#N)(c2ccc(OC)c(OC)c2)C(C)C)cc1OC` (stereo unspecified), the Potency result in assay [11], in assay [1], in assay [12], in [4], in assay [5] and in assay [6] was “inactive” each time. Also, the Potency result in assay [7] and in [8] was “inactive” each time.
As for `O=C(Nc1ccccc1SSc1ccccc1NC(=O)c1ccccc1)c1ccccc1`, the Potency is 12.4 µM (active) and 11 µM (active) in assay [11]; 12.4 µM (active) and 12.3 µM (active) in assay [2]; 24.3 µM (active) in assay [6]; 8.68 µM (active) and 17.2 µM (active) in assay [7]; 19.6 µM (active) and 21.9 µM (active) in assay [10]. The Potency entry in assay [1], in [12], in [4], in assay [5] and in assay [8] was “inactive” in each case.
In the case of `CC[C@]1(O)C[C@@H]2CN(CCc3c([nH]c4ccccc34)[C@@](C(=O)OC)(c3cc4c(cc3OC)N(C)[C@H]3[C@@](O)(C(=O)OC)[C@H](OC(C)=O)[C@]5(CC)C=CCN6CC[C@]43[C@@H]65)C2)C1`, the Potency entry in [18], in [11], in assay [19], in assay [1], in assay [12] and in [15] was “inactive” throughout. The Potency result in assay [16], in assay [2], in assay [3], in [4], in [5] and in [8] was “inactive” each time. In addition, the Potency in assay [7] is 596 nM (active) and 8.41 µM (active); in assay [9] it was 0.268 µM (active).
With `BrC1CCC(Br)C(Br)CCC(Br)C(Br)CCC1Br` (stereo unspecified), the Potency result in assay [18], in [19], in assay [14], in assay [12], in [15] and in [16] was “inactive” throughout. Moreover, the Potency result in assay [4], in [5] and in assay [8] was “inactive” each time. In addition, the Potency in assay [11] is 10.4 µM (active); in [1], “inactive and 20.8 µM (active)”; in assay [2] it was 18.5 µM (active); in assay [3], 16.5 µM (active); in assay [6], 43.1 µM (active); in assay [7], 27.2 µM (active) and 58 µM (active). In addition, the Potency in assay [10] is 15.4 µM (active) and 18.5 µM (active).
